According to PubChem BioAssay (NCI):
Values joined by “and” are separate entries in the source; they are usually repeats but may differ in a detail not shown here. Identical values can stand only once. Compounds without any hit were thinned out: in the full panel of roughly 83,000, 20% have a hit.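 In brief: 96-well plates, 48 h treatment, single concentration, percent growth endpoint.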 Active and inactive are the calls of the source. How the source made its calls: active means growth percent below 10; inactive means the rest.

Assays:
Experiment in all cases: NCI-60 one-dose screen, 48 h (100 = growth as untreated, 0 = no growth, -100 = all killed)
[1] = system: HL-60(TB) leukemia; conditions: 10 µM unless noted
[2] = system: UACC-62 melanoma; conditions: 10 µM unless noted
[3] = system: TK-10 renal; conditions: 10 µM unless noted
[4] = system: MCF7 breast; conditions: 10 µM unless noted
[5] = system: A549/ATCC NSCLC; conditions: 10 µM unless noted
[6] = system: 786-0 renal; conditions: 10 µM unless noted
[7] = system: DU-145 prostate; conditions: 10 µM unless noted
[8] = system: SF-268 CNS; conditions: 10 µM unless noted
[9] = system: SF-539 CNS; conditions: 10 µM unless noted
[10] = system: UACC-257 melanoma; conditions: 10 µM unless noted
[11] = system: M14 melanoma; conditions: 10 µM unless noted
[12] = system: HCT-15 colon; conditions: 10 µM
[13] = system: HT29 colon; conditions: 10 µM unless noted
[14] = system: PC-3 prostate; conditions: 10 µM unless noted
[15] = system: SK-MEL-28 melanoma; conditions: 10 µM unless noted
[16] = system: OVCAR-8 ovarian; conditions: 10 µM unless noted
[17] = system: OVCAR-5 ovarian; conditions: 10 µM unless noted
[18] = system: OVCAR-3 ovarian; conditions: 10 µM unless noted
[19] = system: NCI/ADR-RES ovarian; conditions: 10 µM unless noted
[20] = system: BT-549 breast; conditions: 10 µM

Question: How did the growth [1] turn out when `COc1ccc(-c2cn[nH]c2-c2cc(OC)c(OC)c(OC)c2)cc1` was run?
Answer: -21.2% (active)

Question: Which results are given for `CN(N)/N=N/c1nc[nH]c1C(N)=O`?
Answer: growth [2]: -13.9% [100 µM] (active) and 0.502% [100 µM] (active); growth [3]: 5.8% [100 µM] (active) and 2.21% [100 µM] (active); growth [4]: 19% [100 µM] (inactive) and 4.05% [100 µM] (active)

Question: With `CCOC(=O)C1(c2ccccc2)CCN(CC(=O)c2ccc(NC(C)=O)cc2)CC1` as the compound, how does the growth [5] read?
Answer: 95% (inactive)

Question: What about the growth [6] of the same compound?
Answer: 110% (inactive)

Question: What about the growth [7] of the same compound?
Answer: 123% (inactive)

Question: What about the growth [8] of the same compound?
Answer: 116% (inactive)

Question: And the growth [9]?
Answer: 113% (inactive)

Question: And the growth [10]?
Answer: 104% (inactive)

Question: What about the growth [11] of the same compound?
Answer: 93.6% (inactive)

Question: And the growth [12]?
Answer: 108% (inactive)

Question: What about the growth [13] of the same compound?
Answer: 103% (inactive)

Question: What about the growth [14] of the same compound?
Answer: 86.8% (inactive)

Question: And the growth [2]?
Answer: 94% (inactive)

Question: And the growth [15]?
Answer: 124% (inactive)

Question: What about the growth [1] of the same compound?
Answer: 111% (inactive)

Question: And the growth [16]?
Answer: 110% (inactive)

Question: What about the growth [17] of the same compound?
Answer: 100% (inactive)

Question: What about the growth [18] of the same compound?
Answer: 128% (inactive)

Question: And the growth [19]?
Answer: 107% (inactive)

Question: And the growth [20]?
Answer: 97% (inactive)

Question: And the growth [4]?
Answer: 107% (inactive)

Question: For `Oc1ccccc1OB(Oc1ccccc1O)N(CCCl)CCCl`, which growth [5] is on record?
Answer: 67% (inactive)

Question: And the growth [6]?
Answer: 92.3% (inactive)

Question: And the growth [7]?
Answer: 86.9% (inactive)

Question: What about the growth [8] of the same compound?
Answer: 63.5% (inactive)

Question: And the growth [9]?
Answer: 63.2% (inactive)

Question: And the growth [10]?
Answer: 84.4% (inactive)

Question: And the growth [11]?
Answer: 85.2% (inactive)

Question: What about the growth [12] of the same compound?
Answer: 75.7% (inactive)

Question: And the growth [13]?
Answer: 85.9% (inactive)

Question: What about the growth [14] of the same compound?
Answer: 82.8% (inactive)

Question: What about the growth [2] of the same compound?
Answer: 94.7% (inactive)

Question: What about the growth [15] of the same compound?
Answer: 110% (inactive)

Question: And the growth [3]?
Answer: 98.9% (inactive)

Question: What about the growth [1] of the same compound?
Answer: 0.713% (active)

Question: What about the growth [16] of the same compound?
Answer: 77.2% (inactive)

Question: What about the growth [17] of the same compound?
Answer: 102% (inactive)

Question: What about the growth [18] of the same compound?
Answer: 73.8% (inactive)

Question: And the growth [19]?
Answer: 85% (inactive)

Question: And the growth [20]?
Answer: 49.4% (inactive)

Question: What about the growth [4] of the same compound?
Answer: 88.2% (inactive)

Question: With `NC(=O)CN1C(=O)C(Cc2ccc(O)cc2)N=C(c2cccc(O)c2)c2ccccc21` (stereo not given) as the compound, how does the growth [2] read?
Answer: 80.7% [30 µM] (inactive)

Question: What about the growth [3] of the same compound?
Answer: 106% [30 µM] (inactive)

Question: What about the growth [4] of the same compound?
Answer: 75.5% [30 µM] (inactive)

Question: Which growth [1] does the source give for `Nc1nc(SCc2cccnc2)c2ncn(C3OC(CO)C(O)C3O)c2n1` (stereo not given) here?
Answer: 103% (inactive)

Question: `Clc1ccc(-n2ncc3c(NCCCN4CCOCC4)ncnc32)cc1` was tested. Which growth [1] did it give?
Answer: 86% (inactive)

Question: How did the growth [1] turn out when `CC(=O)Nc1cccc(NC(C)=O)n1` was run?
Answer: 96.5% (inactive)

Question: `O=C1CCC(N2C(=O)c3cccc(NCCCCCCOc4ccc(Nc5nccc(Nc6ccccc6)n5)cc4)c3C2=O)C(=O)N1` (stereo not given) was tested. Which growth [1] did it give?
Answer: 87.2% (inactive)

Question: For `Cc1nc(-c2ccc(Cl)cc2)ccc1NC(=O)Nc1cccc(C(F)(F)F)c1`, which growth [1] is on record?
Answer: 79.7% (inactive)

Question: Which growth [2] does the source give for `CN1C(=O)C(CCC(=O)O)N=C(c2cccc(O)c2)c2ccccc21` (stereo not given) here?
Answer: 82% [30 µM] (inactive)

Question: And the growth [3]?
Answer: 113% [30 µM] (inactive)

Question: What about the growth [4] of the same compound?
Answer: 89% [30 µM] (inactive)

Question: Which growth [2] does the source give for `NC(=O)CN1C(=O)C(Cc2ccccc2)N=C(c2cccc(O)c2)c2ccccc21` (stereo not given) here?
Answer: 97.8% [30 µM] (inactive)

Question: What about the growth [3] of the same compound?
Answer: 102% [30 µM] (inactive)

Question: And the growth [4]?
Answer: 96.4% [30 µM] (inactive)

Question: How did the growth [1] turn out when `NNC(=O)c1nc2ccccc2[nH]1` was run?
Answer: 101% (inactive)

Question: With `CN(C)CCN(Cc1ccccc1)c1ccccc1` as the compound, how does the growth [1] read?
Answer: 86.6% (inactive)

Question: How did the growth [1] turn out when `O=C(O)c1cn(C2CC2)c2cc(N3CCN(C(=O)Nc4nc(-c5ccc(Cl)cc5)cs4)CC3)c(F)cc2c1=O` was run?
Answer: -26.2% (active)

Question: `FC(F)(F)c1ccc(-c2ncc(-c3ccc(C(F)(F)F)cc3)c(NCc3cc(C(F)(F)F)cc(C(F)(F)F)c3)n2)cc1` was tested. Which growth [1] did it give?
Answer: 71.7% (inactive)

Question: For `C#CCNC(=O)[C@H](Cc1ccccc1)NC(=O)[C@]12CC[C@@H](C(=C)C)[C@@H]1[C@H]1CC[C@@H]3[C@@]4(C)CCC(=O)C(C)(C)[C@@H]4CC[C@@]3(C)[C@]1(C)CC2`, which growth [1] is on record?
Answer: 33% (inactive)

Question: How did the growth [1] turn out when `COc1ccc(C(=O)c2cc(OC)c(OC)c(OC)c2)cc1OC(=O)CCl` was run?
Answer: -34.4% (active)

Question: With `Cc1cc(C)on1` as the compound, how does the growth [1] read?
Answer: 76.3% (inactive)

Question: Which growth [1] does the source give for `COc1ccc(/C=C2\CN(C(=O)C(Cl)Cl)C/C(=C\c3ccc(OC)cc3)C2=O)cc1` here?
Answer: -11.9% (active)

Question: For `O=C1/C(=C/c2ccc(Cl)cc2)CN(Cc2cn(CCNc3ccnc4cc(Cl)ccc34)nn2)C/C1=C\c1ccc(Cl)cc1`, which growth [1] is on record?
Answer: -51.5% (active)

Question: For `Cc1ccc(-c2csc3nc(C)c(CCCl)c(=O)n23)cc1`, which growth [1] is on record?
Answer: 107% (inactive)

Question: With `O=C(/C=C1\C(=O)N(Cc2ccc([N+](=O)[O-])cc2)c2ccccc21)c1ccc(OCCN2CCCCC2)cc1` as the compound, how does the growth [1] read?
Answer: -50.6% (active)

Question: How did the growth [1] turn out when `COC(=O)CCCCCn1c2ccccc2c2c3c(c4c5ccccc5[nH]c4c21)C(=O)N(O)C3=O` was run?
Answer: 19.1% (inactive)

Question: With `Cn1nc(C(F)(F)F)cc1-c1cc(Cl)c(OCc2ccc(Cl)cc2)c(-c2ccc(Cl)c(C(F)(F)F)c2)c1O` as the compound, how does the growth [1] read?
Answer: -24.3% (active)
